# Compound activity deposited in PubChem BioAssay by National Center for Advancing Translational Sciences (NCATS).
# Compounds with a hit are over-represented: about 3.6% of the library has one in this group of screens.
# Rango-impB inh: prevents formation of the Rango-importin beta complex | Rango CFP/YFP FRET sensor + importin beta, 45 min | Potency, µM (doses to about 92.2 µM), without a hit: at the highest dose inhibition of complex formation | 0.031% of 340,000 active | Q14974 | AID 540263; calls by dose curve;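 further: potency means the concentration at half of the fitted maximal effect; 0% = DMSO wells and 100% = buffer wells lacking importin beta; nearly all actives have a fitted effect of over 15% in size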
#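 Inhibition scored from the CFP 486 nm/YFP 530 nm FRET ratio 45 min after adding 0.125 microM importin beta to 50 nM Rango biosensor preincubated 5 min with compound (room temperature, PBS with DTT, Tween-20, BSA). No-importin wells as positive control.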
# PI5P4K alpha inh: PI5P4K alpha (human) kinase inhibition; P48426; PI5P4Kalpha enzyme, ADP-Glo luminescence, 60 min; hits give low values; max response, %; 1.2% of 330,000 active; active means max response of -50% or lower; inconclusive means between -30% and -50%; inactive means -30% or higher; further: value at the top dose of about 77 µM; on the % scale 0 is the no-effect control and ±100 the full control effect
#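 qHTS, 1536-well: enzyme/substrate mix, compound by pin tool, 5 microM ATP final; RT 60 min; ADP-Glo reagents 1 (45 min) then 2 (30 min); luminescence.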
# GCN5L2 inh: blocks human GCN5L2 histone acetyltransferase; GCN5L2 HAT assay, ThioGlo1 CoA-SH fluorescence; Potency, µM (highest dose often 58.9 µM), for the others: at the top dose activity change, negative = inhibition, usual class: inhibitors; 0.21% of 390,000 active; AID 504327; further: potency means the concentration at half of the fitted maximal effect; on the % scale 0 is the no-effect control and ±100 the full control effect
#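 Preincubate 20nM GCN5L2 with compound 15 min, RT → add 50uM ThioGlo1 + 75uM H3(1-25) + 70uM acetyl-CoA → read fluorescence 0 and 20 min. Primary qHTS; fluorescent artifacts likely.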
# Rango dissoc inh: inhibition of RanGTP-driven Rango-importin beta dissociation. AID 540253. 0.071% of 340,000 active. Biochemical FRET Rango-importin beta, RanGTP-induced dissociation. O95149+P62826. Potency, µM (top dose mostly 46.1 µM), for the others: at the top dose activity change, negative = inhibition; calls by dose curve; further: potency means the concentration at half of the fitted maximal effect; % of control where 0% means no effect; nearly all actives have a fitted effect of over 45% in size
#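 Rango/importin beta premix (0.1/0.25 uM final), PBS + 1 mM DTT + 0.02% Tween-20 + 0.1% BSA; cpd 5 min RT; FRET pre-read; + RanGTP-RCC1 (0.6 uM Ran, 2 mM GTP, 0.2 uM RCC1); 45 min RT; FRET post-read, ex 430, em 486/530 nm.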
# PLK1 PBD block: PLK1 (human) polo-box domain binding inhibition; P53350; Plk1 PBD binding of FITC phosphopeptide, fluorescence polarization; Potency, µM, for the others: max response, negative = inhibition, hits mostly inhibitors; 2.8% of 360,000 active; AID 720504; further: potency means the concentration at half of the fitted maximal effect; series mostly up to about 57 µM; on the % scale 0 is the no-effect control and ±100 the full control effect; nearly all actives have a fitted effect of over 65% in size
# VDR inhibitor: blocks the human vitamin D receptor; P11473; 0.93% of 400,000 active; Potency, µM, inactives show max response, negative = inhibition, most hits filed as inhibitors; VDR-SRC2-3 peptide fluorescence polarization, 2 h; further: potency means the concentration at half of the fitted maximal effect; on the % scale 0 is the no-effect control and ±100 the full control effect
# Target sequence (P11473 whole entry, looked up): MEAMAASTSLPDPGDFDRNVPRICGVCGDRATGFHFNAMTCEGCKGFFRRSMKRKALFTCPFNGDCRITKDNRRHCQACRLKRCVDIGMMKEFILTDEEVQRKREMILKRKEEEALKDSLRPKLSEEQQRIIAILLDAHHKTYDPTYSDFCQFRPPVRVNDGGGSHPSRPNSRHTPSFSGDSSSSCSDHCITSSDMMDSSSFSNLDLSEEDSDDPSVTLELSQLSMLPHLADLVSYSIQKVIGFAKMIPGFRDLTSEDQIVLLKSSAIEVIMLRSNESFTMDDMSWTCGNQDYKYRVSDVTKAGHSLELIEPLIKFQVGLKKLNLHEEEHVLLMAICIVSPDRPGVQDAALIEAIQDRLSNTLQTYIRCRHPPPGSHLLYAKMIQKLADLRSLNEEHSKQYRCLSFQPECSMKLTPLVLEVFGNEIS
#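 Reagent solutions, kept cold and dark, are dispensed first; compounds are then pinned in at 23 nl, plates briefly spun, and incubated 2 h at ambient temperature. Inhibition of VDR–SRC2-3 peptide binding is read by fluorescence polarization.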
# * = called active by the depositor; ? = inconclusive; · = no result shown; [ ] = remark or other dose. Unless noted, the call rests on the fitted dose curve; in most records, active means well fitted curve in the direction sought with a large enough effect; inconclusive means small, poorly fitted or top-dose-only effect, or another doubt; inactive means no such curve, though single readings can be large; an effect the other way counts as inactive or inconclusive.
SMILES,Rango-impB inh,PI5P4K alpha inh,GCN5L2 inh,Rango dissoc inh,PLK1 PBD block,VDR inhibitor
CCN1C(=O)N/C(=C/c2ccc(C)o2)C1=O,-0.1%,-28.9,-14.9%,-7.7%,-0.5%,89.1µM*
COc1ccc(Cl)cc1C(=O)NCC(c1ccc(N(C)C)cc1)N1CCCC1 (stereo not drawn),·,·,-11.7%,·,·,0.7%
Cc1ccc(C(=O)NCc2ccccc2)cc1NC(=O)c1nsc2ccccc12,·,·,-15.9%,·,·,8.8%
CNC(=O)COC(=O)c1ccc(Cl)c(S(=O)(=O)N2CCCC2)c1,-1.5%,-4.5,-2.4%,4.4%,-9.7%,-1.7%
CCn1c(CSc2nnc(-c3cccnc3)n2-c2ccccc2C)nc2cc(C(=O)O)ccc21,·,·,0.1%,·,·,·
CN(CC(=O)Nc1ccc2c(c1)CCC2)CC(=O)Nc1ccccc1Br,3.3%,-27.5,-3.7%,-0.6%,6.7µM*,?
CCCCCCCCOc1ccc(C(=O)O)cc1,0.3%,52.3,-18.7%,1.6%,?,-0.6%
CC(=O)N1CCN(C(=O)CSc2ncnc3sc(C)c(C)c23)CC1,-1.3%,12.6,-1.0%,6.8%,29.9µM*,-7.6%
O=C(Nc1c(Cl)cccc1Cl)c1cccc2c1C(=O)N(C1CCCCC1)C2,·,·,-1.7%,·,·,-17.1%
OB(O)c1csc2ccccc12,·,·,·,·,·,-5.5%
O=C(N/N=C/C=C/c1ccco1)c1cccc([N+](=O)[O-])c1,0.4%,-18.3,-1.1%,-0.4%,-4.6%,-2.0%
O=C(/C=C/c1ccc(O)cc1)c1ccccc1O,·,·,-26.7%,·,·,5.62µM*
CCOC(=O)CSC1=C(C#N)C(c2ccc(Cl)cc2)C(C(=O)OC)C(=O)N1 (stereo not drawn),1.9%,·,-4.3%,-4.4%,23.8µM*,-8.1%
Cc1ccc(CNC(=O)CSc2nc3[nH]ncc3c(=O)[nH]2)cc1,0.3%,4.5,0.7%,-9.3%,26.7µM*,-23.1%
CCCC(=O)Nc1cc(C(=O)NCc2ccccc2)ccc1S(=O)(=O)c1ccc(Cl)cc1,·,·,-11.5%,·,·,1.2%
COc1ccc(-n2nc(C(=O)N3CCN(c4cccc(C)c4C)CC3)c3c4ccccc4n(C)c3c2=O)cc1,·,·,0.3%,·,·,-8.2%
CCCCCCCCCCCCCCCCCCc1ccc(C(=O)/C=C/C(=O)O)cc1,·,·,-4.0%,·,·,?
S=C(c1ccc(-c2ccc(Cl)c(Cl)c2)o1)N1CCOCC1,-3.4%,·,-10.9%,-2.4%,26.7µM*,-4.1%
COc1ccc(/C=C/C(=O)Nc2ccncc2)cc1OC,-1.3%,1.1,1.1%,-5.2%,-13.6%,-17.5%
O=c1c2ccccc2nc(SCc2nnc(-c3ccccc3Br)o2)n1-c1ccccc1,1.9%,·,3.1%,14.6%,-1.3%,-2.2%
CCOc1cccc(C=Nc2cc(C)cc(C)c2O)c1O,0.4%,-5.5,-10.7%,-11.4%,23.8µM*,?
COc1ccc(CNC(=O)C(=O)NCC(c2cccs2)S(=O)(=O)c2cccs2)cc1 (stereo not drawn),·,·,-2.1%,·,·,0.2%
CC(=O)c1cccc(-c2ccc3c(=O)[nH]c(Nc4ccccc4)cc3c2)c1,?,?,·,11.6µM*[inhibitor],-15.8%,-10.2%
O=c1[nH]c(/C=C\c2cccc(O)c2)nc(O)c1[N+](=O)[O-],0.3%,-81.4*,-8.3%,-6.6%,3.7%,-8.4%
Cn1c(=O)c(=O)n(C)c2cc(N3CCOCC3)c(NS(=O)(=O)c3ccc([N+](=O)[O-])cc3)cc21,-0.1%,?,-16.9%,6.6%,18.9µM*,-7.2%
COc1ccc(S(=O)(=O)Nc2cccc3cccnc23)c([N+](=O)[O-])c1,·,·,·,·,·,-1.7%
CC(C)(C)Cc1nnc(NC(=O)CSc2ccccc2)s1,-0.6%,-28.7,-28.7%,-3.2%,5.32µM*,28.2µM*
COc1ccc(-c2cc(-c3cc(OC)ccc3O)[nH]n2)cc1,0.2%,-25.3,-0.2%,-4.2%,6.7µM*,?
